Measured values as given in PubChem BioAssay (Tox21).
A number with no mark means an inactive call. Inconclusive results are not listed. Where a call stands in place of a potency, no number is given. The source made the active and inactive calls. Unless noted, the call rests on the fitted dose curve; in most records, active means well fitted curve in the direction sought with a large enough effect in the repeat runs; inconclusive means weak or mixed curves; inactive means no such curve, though single readings can be large; an effect the other way counts as inactive or inconclusive.

What was measured:
[1] = qHTS assay to identify small molecule agonists of the estrogen receptor alpha (ER-alpha) signaling pathway in the presence of an antagonist - cell viability counter screen (AID 1259386); conditions: VM7Luc4E2 viability, CellTiter-Fluor fluorescence, 22 h; series mostly up to 92.4 µM;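 further: cells exposed to compounds for 22 h at 37 °C before the viability read; nearly all actives have a fitted effect of over 30% in size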; further: potency means the concentration at half of the fitted maximal effect
Summary of the method: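 ICI-182,780 at 10.0nM final accompanies the compound titration (15 concentrations, 22hr, 37C) on VM7Luc4E2 cells. The CellTiter-Fluor fluorescence readout runs in the same wells as the luciferase assay.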

[2] = molecular target: Progesterone receptor (Homo sapiens) (UniProt P06401); test: qHTS assay to identify small molecule agonists of the progesterone receptor (PR) signaling pathway (AID 1346784; calls by dose curve; further: nearly all actives have a fitted effect of over 30% in size; further: potency means the concentration at half of the fitted maximal effect); conditions: PR-UAS-bla HEK293T, beta-lactamase FRET ratio, 16 h; series mostly up to 92.4 µM
Summary of the method: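 Agonist qHTS: compounds pinned onto 3,000 PR-UAS-bla HEK 293T cells per well in charcoal-stripped serum medium, 16hr at 37C, then beta-lactamase activity measured by LiveBLAzer FRET fluorescence after 2 hours at room temperature.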

[3] = qHTS assay to identify small molecule agonists of the progesterone receptor (PR) signaling pathway - cell viability counter screen (AID 1346799; calls by dose curve; further: nearly all actives have a fitted effect of over 45% in size); conditions: PR-UAS-bla HEK293T viability, CellTiter-Glo luminescence, 16 h; series mostly up to 92.4 µM
Summary of the method: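 Cytotoxicity measured by CellTiter-Glo luminescence (30 min, RT) in the same wells as the PR beta-lactamase agonist read. Those HEK293T cells had 16 h compound treatment at 37 C in 2% charcoal-stripped FBS medium.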

[4] = qHTS assay to identify small molecule antagonists of the TGF-beta/Smad signaling pathway - cell viability counter screen (AID 1346824); conditions: SBE-bla HEK293T viability, CellTiter-Glo luminescence; series mostly up to 76.8 µM; further: nearly all actives have a fitted effect of over 50% in size
Summary of the method: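 SBE-bla HEK 293T cells, incubated overnight, then compound plus 0.25 ng/mL TGF-beta1 (stock added) for 5 hr at 37 C. Viability was read in the same wells by CellTiter-Glo luminescence after 30 min at room temperature.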

[5] = qHTS assay to identify small molecule agonists of the TGF-beta/Smad signaling pathway - cell viability counter screen (AID 1346829); conditions: SBE-bla HEK293T viability, CellTiter-Glo luminescence, 5 h; series mostly up to 76.8 µM; further: top concentration of the series differs between compounds; nearly all actives have a fitted effect of over 45% in size
Summary of the method: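 Same-well cytotoxicity: CellTiter-Glo added after the 2 hr room-temperature beta-lactamase substrate step, luminescence measured 30 min later; cells had 5 hr of compound at 37 C.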

[6] = qHTS assay to identify small molecule agonists of the TGF-beta/Smad signaling pathway (AID 1346859; active means well fitted activation curve with a large enough effect in the signal ratio in the repeat runs, not every such curve was filed as active; the % refers to the signal ratio); conditions: SBE-bla HEK293T, TGF-beta/Smad beta-lactamase reporter, 5 h; series mostly up to 76.8 µM
Summary of the method: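 Fluorescence (ex 405 nm; em 460 and 530 nm) was read 2 h after LiveBLAzer FRET substrate at RT. The preceding compound treatment of overnight-plated SBE-bla HEK293T cells lasted 5 h at 37 C.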

[7] = molecular target: Thyrotropin-releasing hormone receptor (Homo sapiens) (UniProt P34981); test: qHTS assay to identify small molecule antagonists of the thyrotropin-releasing hormone receptor (TRHR) signaling pathway (AID 1346877; active means well fitted inhibition curve with a large enough effect in the repeat runs, not every such curve was filed as active); conditions: TRHR-HEK293, TRH-induced calcium fluorescence, antagonist mode; series mostly up to 51.3 µM
Summary of the method: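 Screening used HEK293 cells engineered with TRHR, with a brief 5 min room-temperature compound exposure preceding addition of TRH to 1 nM. The read-out was kinetic calcium-dye fluorescence, concentration-response from 15 doses in triplicate.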

[8] = Human pregnane X receptor (PXR) small molecule agonists, qHTS cell viability counter screen (AID 1346977); conditions: PXR-Luc HepG2 viability, CellTiter-Fluor, 24 h; series mostly up to 92.4 µM; further: nearly all actives have a fitted effect of over 50% in size; further: potency means the concentration at half of the fitted maximal effect
Summary of the method: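 Same-well viability read: CellTiter-Fluor added after 23 hr compound exposure, fluorescence measured 1 hr later. Cells were PXR-Luc HepG2 seeded at 2,000/well in 5% charcoal-stripped FBS medium, rested 5 hr before dosing at 37 C.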

[9] = Caspase-3/7 induction in HepG2 cells by small molecules, qHTS assay (AID 1346978); conditions: HepG2 caspase-3/7 activation, Caspase-Glo luminescence, 17 h; series mostly up to 92.4 µM; further: nearly all actives have a fitted effect of over 15% in size
Summary of the method: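 Wild-type HepG2 cells, 2,000/well, settled 5 hr at 37 C and 5% CO2, then compound-treated for 17 hr; caspase-3/7 activity read by luminescent Caspase-Glo 3/7 after 30 min at room temperature.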

[10] = Caspase-3/7 induction in CHO-K1 cells by small molecules, qHTS cell viability counter screen (AID 1346979); conditions: CellTiter-Fluor fluorescence, 17 h; series mostly up to 92.4 µM; further: nearly all actives have a fitted effect of over 35% in size; further: potency means the concentration at half of the fitted maximal effect
Summary of the method: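 Cytotoxicity counter screen: CellTiter-Fluor added to compound-treated wild-type CHO-K1 cells at 16 h (37C, 5% CO2), fluorescence measured 1 h later; same wells as caspase-3/7 measurement.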

[11] = Caspase-3/7 induction in CHO-K1 cells by small molecules, qHTS assay (AID 1346980); conditions: CHO-K1 caspase-3/7 induction, Caspase-Glo luminescence, 17 h; series mostly up to 92.4 µM; further: nearly all actives have a fitted effect of over 15% in size
Summary of the method: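 Wild-type CHO-K1 cells exposed to compounds for 17hr at 37 C, 5% CO2. Caspase-3/7 activity then measured by Caspase-Glo 3/7 luminescence after 30min at room temperature.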

[12] = Caspase-3/7 induction in HepG2 cells by small molecules, qHTS cell viability counter screen (AID 1346981); conditions: CellTiter-Fluor fluorescence, 17 h; series mostly up to 92.4 µM; further: nearly all actives have a fitted effect of over 30% in size; further: potency means the concentration at half of the fitted maximal effect
Summary of the method: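 Multiplexed with the caspase-3/7 assay: HepG2 cells, 16 hr compound treatment, CellTiter-Fluor viability detection by fluorescence.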

[13] = molecular target: Nuclear receptor subfamily 1 group I member 2 (Homo sapiens) (UniProt O75469); test: Human pregnane X receptor (PXR) small molecule agonists, qHTS assay (AID 1346982); conditions: PXR-Luc HepG2, CYP3A4 luciferase reporter, 24 h; series mostly up to 92.4 µM; further: nearly all actives have a fitted effect of over 35% in size; further: potency means the concentration at half of the fitted maximal effect
Summary of the method: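 We seeded PXR-Luc HepG2 cells in assay medium containing 5% charcoal-stripped FBS, added compounds 5 hr later, incubated 24 hr, and read luminescence with ONE-Glo reagent.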

[14] = molecular target: Progesterone receptor (Homo sapiens) (UniProt P06401); test: qHTS assay to identify small molecule antagonists of the progesterone receptor (PR) signaling pathway (AID 1346795; active means well fitted inhibition curve with a large enough effect in the signal ratio in the repeat runs, not every such curve was filed as active; the % refers to the signal ratio); conditions: PR-UAS-bla HEK293T, beta-lactamase FRET ratio, 16 h; series mostly up to 92.4 µM
Summary of the method: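 Antagonist mode with agonist R5020 at 1 nM final and 16 hr incubation at 37C. Reporter was beta-lactamase driven by UAS in HEK293T (PR-UAS-bla), 2% charcoal-stripped serum; signal from LiveBLAzer FRET substrate, 2 hr at room temperature.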

[15] = qHTS assay to identify small molecule antagonists of the progesterone receptor (PR) signaling pathway - cell viability counter screen (AID 1346798); conditions: PR-UAS-bla HEK293T viability, CellTiter-Glo luminescence, 16 h; series mostly up to 92.4 µM; further: nearly all actives have a fitted effect of over 50% in size
Summary of the method: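 Cytotoxicity read as CellTiter-Glo luminescence (30 min, room temperature) in the same wells as the beta-lactamase readout. HEK293T PR-UAS-bla cells in charcoal-stripped 2% FBS received compound and R5020, then 16 h at 37C, 5% CO2.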

[16] = molecular target: Thyrotropin-releasing hormone receptor (Homo sapiens) (UniProt P34981); test: qHTS assay to identify small molecule agonists of the thyrotropin-releasing hormone receptor (TRHR) signaling pathway (AID 1346891; calls by dose curve); conditions: TRHR-HEK293 calcium fluorescence, agonist mode; series mostly up to 57.6 µM
Summary of the method: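 Agonist-mode intracellular calcium readout: kinetic fluorescence over 3 min at 1 s intervals after compound addition to TRHR-HEK293 cells (18 h seeded, 2 h dye-loaded at 37 C). Fifteen concentrations, triplicates.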

[17] = molecular target: Nuclear receptor subfamily 1 group I member 2 (Rattus norvegicus) (UniProt Q9R1A7); test: Rat pregnane X receptor (rPXR) activation by small molecules, qHTS assay (AID 1346983); conditions: rPXR luciferase reporter cells, One-Glo luminescence, 24 h; max activation: stronger effect = higher value; further: nearly all actives have a fitted effect of over 20% in size
Summary of the method: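 Cell-based rPXR activation assay: rPXR cells, 2,000 per well, rested 5hr at 37 C, then exposed to compounds in DMSO for 24 hr at 37 C. Luciferase activity read by One-Glo luminescence after 30 min at room temperature.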

[18] = molecular target: Nuclear receptor subfamily 1 group I member 2 (Homo sapiens) (UniProt O75469); test: CYP3A4 induction through human pregnane X receptor (PXR) by small molecules, qHTS assay (AID 1346984); conditions: DPX-2 HepG2 PXR, CYP3A4-luciferin luminescence, 24 h; series mostly up to 46.1 µM; further: nearly all actives have a fitted effect of over 40% in size
Summary of the method: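 qHTS, concentration-response format: HepG2 DPX-2 line, PXR/CYP3A4-luc. Exposure 24 h, 37C. Substrate Luciferin-IPA 3uM final, 3 h. Detection One-Glo, 30 min RT.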

[19] = molecular target: Nuclear receptor subfamily 1 group I member 2 (Homo sapiens) (UniProt O75469); test: Human pregnane X receptor (PXR) activation by small molecules, qHTS assay (AID 1346985); conditions: DPX-2 HepG2 CYP3A4-luciferase, 24 h; series mostly up to 38.3 µM; further: nearly all actives have a fitted effect of over 40% in size
Summary of the method: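 DPX-2 cells (HepG2 co-transfected with a PXR response element and a CYP3A4-promoter luciferase construct) were seeded at 2,000 per well, rested 5 hr at 37C, then exposed to DMSO-dissolved compounds for 24 hr. Activation was read as luciferase luminescence.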

Chain of Nuclear receptor subfamily 1 group I member 2 (Homo sapiens) (O75469 whole entry, looked up): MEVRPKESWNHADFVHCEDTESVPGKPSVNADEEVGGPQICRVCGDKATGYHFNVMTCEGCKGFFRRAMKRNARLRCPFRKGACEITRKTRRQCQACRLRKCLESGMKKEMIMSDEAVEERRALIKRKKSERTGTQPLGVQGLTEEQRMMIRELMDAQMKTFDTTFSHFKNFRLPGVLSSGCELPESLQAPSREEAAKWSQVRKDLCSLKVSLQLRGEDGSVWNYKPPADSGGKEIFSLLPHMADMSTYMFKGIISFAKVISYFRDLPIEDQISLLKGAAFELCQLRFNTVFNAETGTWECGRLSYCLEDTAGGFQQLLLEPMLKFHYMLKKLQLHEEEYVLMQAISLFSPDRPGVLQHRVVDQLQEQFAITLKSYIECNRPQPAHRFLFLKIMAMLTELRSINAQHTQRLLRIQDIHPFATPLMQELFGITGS
Chain of Progesterone receptor (Homo sapiens) (P06401 whole entry, looked up): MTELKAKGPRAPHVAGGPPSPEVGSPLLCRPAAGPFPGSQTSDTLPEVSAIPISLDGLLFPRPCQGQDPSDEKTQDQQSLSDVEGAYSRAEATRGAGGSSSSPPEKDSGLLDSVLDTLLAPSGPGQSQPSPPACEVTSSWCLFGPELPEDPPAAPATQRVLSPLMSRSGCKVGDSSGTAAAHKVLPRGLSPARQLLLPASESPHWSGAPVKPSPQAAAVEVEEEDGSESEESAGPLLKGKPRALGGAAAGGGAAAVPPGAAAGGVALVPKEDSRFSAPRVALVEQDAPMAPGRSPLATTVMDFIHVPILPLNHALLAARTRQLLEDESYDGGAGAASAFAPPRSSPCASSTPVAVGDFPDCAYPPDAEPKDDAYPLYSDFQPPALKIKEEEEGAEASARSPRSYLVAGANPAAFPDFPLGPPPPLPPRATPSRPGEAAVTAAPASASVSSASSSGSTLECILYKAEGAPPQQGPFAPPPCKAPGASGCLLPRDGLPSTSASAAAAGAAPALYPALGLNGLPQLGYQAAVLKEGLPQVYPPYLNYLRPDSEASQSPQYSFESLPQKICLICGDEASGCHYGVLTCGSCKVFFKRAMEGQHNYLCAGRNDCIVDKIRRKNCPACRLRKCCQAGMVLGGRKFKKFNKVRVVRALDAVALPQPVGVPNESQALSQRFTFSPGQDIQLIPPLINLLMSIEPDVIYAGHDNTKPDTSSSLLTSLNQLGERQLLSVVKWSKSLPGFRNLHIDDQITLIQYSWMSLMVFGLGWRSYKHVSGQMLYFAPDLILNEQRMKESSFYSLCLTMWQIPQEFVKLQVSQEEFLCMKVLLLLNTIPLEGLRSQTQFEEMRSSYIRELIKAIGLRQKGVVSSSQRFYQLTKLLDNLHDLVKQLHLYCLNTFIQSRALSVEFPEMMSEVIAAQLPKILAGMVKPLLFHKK
Chain of Thyrotropin-releasing hormone receptor (Homo sapiens) (P34981 whole entry, looked up): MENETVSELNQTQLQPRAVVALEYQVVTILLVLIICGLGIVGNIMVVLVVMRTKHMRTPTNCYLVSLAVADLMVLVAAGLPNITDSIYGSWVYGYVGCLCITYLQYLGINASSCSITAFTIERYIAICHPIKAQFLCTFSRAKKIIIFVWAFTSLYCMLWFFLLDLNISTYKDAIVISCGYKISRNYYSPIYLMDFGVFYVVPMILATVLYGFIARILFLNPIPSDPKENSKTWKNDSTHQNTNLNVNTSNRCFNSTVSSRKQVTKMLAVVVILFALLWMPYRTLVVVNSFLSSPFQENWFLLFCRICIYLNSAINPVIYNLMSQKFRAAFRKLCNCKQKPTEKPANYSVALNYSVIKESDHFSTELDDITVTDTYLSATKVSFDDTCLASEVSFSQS
Chain of Nuclear receptor subfamily 1 group I member 2 (Rattus norvegicus) (Q9R1A7 whole entry, looked up): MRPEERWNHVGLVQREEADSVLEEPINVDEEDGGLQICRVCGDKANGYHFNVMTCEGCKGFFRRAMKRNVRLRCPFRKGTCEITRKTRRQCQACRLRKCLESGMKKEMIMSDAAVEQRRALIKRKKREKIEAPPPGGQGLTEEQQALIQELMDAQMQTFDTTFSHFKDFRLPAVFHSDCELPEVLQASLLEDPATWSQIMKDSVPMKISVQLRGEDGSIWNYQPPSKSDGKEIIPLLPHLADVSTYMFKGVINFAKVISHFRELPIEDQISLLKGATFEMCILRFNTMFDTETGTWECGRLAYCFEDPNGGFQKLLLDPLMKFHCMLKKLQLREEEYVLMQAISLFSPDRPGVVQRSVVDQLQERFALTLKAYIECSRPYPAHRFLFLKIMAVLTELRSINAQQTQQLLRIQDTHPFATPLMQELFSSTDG

Structure (SMILES)	Potency [1]	Potency [2]	Potency [3]	outcome [4]	Potency [5]	Potency [6]	outcome [7]	Potency [8]	Potency [9]	Potency [10]	outcome [11]	Potency [12]	Potency [13]	Potency [14]	Potency [15]	outcome [16]	max activation [17] [%]	Potency [18]	Potency [19]
Cc1cc(CCCOc2c(C)cc(-c3noc(C(F)(F)F)n3)cc2C)on1	inactive	inactive	inactive	inactive	inactive	inactive	inactive	inactive	inactive	inactive	inactive	inactive	21.1 µM (active)						
CC(C)(C)CCCCCCOC(=O)c1ccccc1C(=O)OCCCCCCC(C)(C)C		inactive	inactive	inactive	inactive	inactive	inactive	inactive	inactive	inactive	inactive		61.2 µM (active)	inactive	inactive	inactive			
OCC(CO)n1cnc(-c2ccc(F)cc2)c1-c1ccnc(Oc2ccccc2)n1	inactive	inactive	inactive		inactive	inactive	inactive	inactive	inactive	inactive	inactive	inactive		inactive		inactive			
O=C(O)CCC(=O)OC[C@@H](NC(=O)C(Cl)Cl)[C@H](O)c1ccc([N+](=O)[O-])cc1		inactive	inactive	inactive		inactive	inactive	inactive	inactive	inactive	inactive	inactive	inactive	inactive		inactive			
CCOCCC(=O)OCC		inactive	inactive	inactive		inactive	inactive	inactive	inactive		inactive	inactive	inactive	inactive		inactive			
CCC1CCC(CCC(=O)O)C1 (centres undefined)		inactive		inactive	inactive	inactive	inactive	inactive	inactive	inactive	inactive				inactive	inactive			
COc1ccc(C(=O)NCc2ccc(OCCN(C)C)cc2)cc1OC		inactive	inactive	inactive	inactive	inactive	inactive	inactive	inactive	inactive	inactive	inactive	inactive	inactive	inactive		-0.841	inactive	inactive
CC(CCc1ccc(O)cc1)NCCc1ccc(O)c(O)c1 (centres undefined)		inactive	inactive	inactive	inactive	inactive	inactive	inactive	inactive		inactive		inactive	inactive	inactive	inactive			
Nc1cccc2c(N)cccc12	48.6 µM (active)	1.93 µM (active)		inactive	inactive	inactive		5.45 µM (active)			inactive	61.1 µM (active)	17.2 µM (active)						
CCN(Cc1cccc(S(=O)(=O)O)c1)c1ccc(C(=C2C=CC(=[N+](CC)Cc3cccc(S(=O)(=O)O)c3)C=C2)c2ccc(O)cc2S(=O)(=O)[O-])cc1	16.6 µM (active)	inactive	inactive			inactive		18.6 µM (active)	inactive	18.6 µM (active)	inactive			inactive					
